Source: PubChem BioAssay (Center for Chemical Genomics, University of Michigan)
Shown is part of a subset that was picked to be rich in hits.
Dicer processing: human Dicer pre-microRNA cleavage inhibition; Q9UPY3; cat-ELCCA pre-miR-21 Dicer processing, chemiluminescence; active compounds read high; z-score at 25 µM; 47,000 tested, 6% active; in the data active = z-score above about 3, passing the limit was not always enough;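 also: plate controls were vehicle for no effect and no enzyme for full effect; higher signal means more uncleaved substrate so more Dicer inhibition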
The depositor's hits bear a star.

What do the screens show for `CCOc1ccc(C2c3c(oc4ccccc4c3=O)C(=O)N2c2nncs2)cc1` (stereo not drawn)?
Dicer processing: -0.39

Results for Cc1cc(=O)oc2cc(NS(=O)(=O)c3ccc(F)cc3)ccc12 ?
Dicer processing: 0.84

What do the screens show for `O=C1NCCN=C(c2ccccc2)c2ccccc21`?
Dicer processing: 0.36

What do the screens show for `Cc1oc2c(CN3CCN(C)CC3)c(O)ccc2c(=O)c1-c1ccc(Br)cc1`?
Dicer processing: 1.94

What do the screens show for `NC(=O)c1ccc(-n2nnnc2SCc2ccccc2Br)cc1`?
Dicer processing: 3.99*

What do the screens show for `COc1ccccc1C1CCN(c2ccc([N+](=O)[O-])c(OC)c2)CC1`?
Dicer processing: 3.44*

How did CS(=O)(=O)/C(C#N)=C/c1c(-c2ccccc2)nc2n1CCS2 do in these assays?
Dicer processing: 1.54

Results for CCOC(=O)c1cnc2cc(Cl)c(F)cc2c1Sc1ccc(Cl)cc1 ?
Dicer processing: 0.24

What do the screens show for `CCCC(=O)N(c1ccc2oc(=O)sc2c1)S(=O)(=O)c1ccc(C(=O)O)cc1`?
Dicer processing: -0.07

What do the screens show for `COC(=O)c1ccc(C2Oc3ccccc3C3CC(c4ccccc4O)=NN32)cc1` (stereo not drawn)?
Dicer processing: 0.57

Results for Cn1c(Cc2nc(-c3cnccn3)no2)nnc1SCc1ccc(Cl)cc1 ?
Dicer processing: -1.07

Results for CCOC(=O)c1cn(Cc2ccc(Cl)cc2Cl)c2cc(C)nn2c1=O ?
Dicer processing: 1.47

What do the screens show for `Cc1nc(-c2cccnc2)nc(N(C)C)c1Cl`?
Dicer processing: 2.56

What do the screens show for `COCCCn1c2c(c(=O)[nH]c1=O)C(c1ccccc1OC)C1=C(N2)c2ccccc2C1=O` (stereo not drawn)?
Dicer processing: 0.82

Results for COc1cc(C2NC(=O)C(C#N)=C(SC)S2)cc(OC)c1OC (stereo not drawn) ?
Dicer processing: -1.21

How did Clc1ccc(Cl)c(OCCOc2cc(Cl)ccc2Cl)c1 do in these assays?
Dicer processing: 0.37

What do the screens show for `COc1ccc(O)c(C(=O)C2c3ccccc3C(=O)N2c2ccc(C)cc2)c1` (stereo not drawn)?
Dicer processing: 7.95*

What do the screens show for `COC(=O)C1=C(C)NC2=C(C(=O)CC(c3ccccc3)C2)C1c1ccccc1F` (stereo not drawn)?
Dicer processing: 8.01

What do the screens show for `c1ccc2c(c1)c1ccccc1n2CCOCCN1CCCCC1`?
Dicer processing: 0.4

How did CCC1CCCCN1C1=CC(=O)OC12CCCCC2 (stereo not drawn) do in these assays?
Dicer processing: -0.79

How did O=C(c1cccnc1)N(c1ccc2oc(=O)sc2c1)S(=O)(=O)c1cccs1 do in these assays?
Dicer processing: 6.07*

How did Cc1ccc(C(=O)c2cc(Cl)cc(Cl)c2)c(C)c1 do in these assays?
Dicer processing: -3.2

Results for Cc1nnc(SCC(=O)Nc2nsc(-c3ccc(C(C)(C)C)cc3)n2)s1 ?
Dicer processing: 1.81

What do the screens show for `CC1=C(C(=O)OC2CCCC2)C(c2ccc3c(c2)OCO3)C2=C(CC(C)(C)CC2=O)N1` (stereo not drawn)?
Dicer processing: 1.15

What do the screens show for `COc1ccc(C2SCCN2S(=O)(=O)c2ccc(F)cc2)cc1` (stereo not drawn)?
Dicer processing: 1.1

How did N#CCC(=O)NNC(=S)NCc1cccs1 do in these assays?
Dicer processing: -0.01

What do the screens show for `O=C(Nc1ccc2oc(-c3cccc(Cl)c3)nc2c1)c1ccc([N+](=O)[O-])o1`?
Dicer processing: 7.04

Results for CC(=O)Nc1ccc(S(=O)(=O)Nc2ccnn2C)cc1 ?
Dicer processing: 0.02

How did Cn1cc(-c2nc3ccccc3s2)c(N)n1 do in these assays?
Dicer processing: -0.89

How did Cn1c(=O)c2c(ncn2CC(=O)c2ccc(Cl)cc2)n(C)c1=O do in these assays?
Dicer processing: 0.26

What do the screens show for `O=C1CC(N2CCN(CCO)CC2)C(=O)N1c1ccccc1` (stereo not drawn)?
Dicer processing: -1.26

How did O=c1c(-c2ccc(O)cc2)coc2cc(O)ccc12 do in these assays?
Dicer processing: -3.15

How did O=c1nc(SCc2ccccc2Cl)nc(-c2ccc(Cl)cc2)[nH]1 do in these assays?
Dicer processing: 0.58

How did O=C(CSc1nc2sc3c(c2c(=O)[nH]1)CCCC3)N1CCCCC1 do in these assays?
Dicer processing: -0.27

What do the screens show for `COc1ccc(-c2csc3nc(-c4ccc(F)cc4)oc(=O)c23)cc1`?
Dicer processing: 0.76

What do the screens show for `C=CCN1C(=O)C2(/C(=C(/O)c3ccc(C)c(F)c3)C(=O)C(=O)N2CCCN(C)C)c2ccccc21` (stereo not drawn)?
Dicer processing: 0.17

How did CC(C)C(NC(=O)CN1C(=O)c2ccccc2S1(=O)=O)C(C)C do in these assays?
Dicer processing: -0.79

Results for Cc1cc(-c2noc(C(C)(C)C)n2)cc(-c2noc(C(C)(C)C)n2)c1 ?
Dicer processing: -0.46

Results for FC(F)(F)c1cnc(NCCNc2cnc3ccccc3n2)c(Cl)c1 ?
Dicer processing: -1.18

Results for COC(=O)C1=C(C)O/C(=C2/C=CC=CN2)C(C)=C1 ?
Dicer processing: 3.06*

How did CC(C)COC(=O)C(C)Oc1ccc2c(=O)c(-c3ccccc3)coc2c1 (stereo not drawn) do in these assays?
Dicer processing: 1.23

How did Cc1cc(C)c(CSC2=NCCN2)c(C)c1CSC1=NCCN1 do in these assays?
Dicer processing: -3.75

Results for CCCOc1ccc(C2c3c(oc4ccccc4c3=O)C(=O)N2c2ccccn2)cc1OCC (stereo not drawn) ?
Dicer processing: 4.4*

How did CNc1ncnc(NNC(=O)Nc2ccc(Cl)cc2)c1[N+](=O)[O-] do in these assays?
Dicer processing: 4.47*

What do the screens show for `CN(C(=O)Cn1c(-c2nonc2N)nc2ccccc21)c1ccccc1`?
Dicer processing: 4.06*

What do the screens show for `O=C(O)c1ccccc1NC(C(=O)O)c1ccccc1` (stereo not drawn)?
Dicer processing: 5.48*

Results for CCCCOC(=O)C1=C(C)NC2=C(C(=O)CC(C)(C)C2)C1c1ccccn1 (stereo not drawn) ?
Dicer processing: -0.12

Results for NC(=O)CSc1nc2ccccc2c(=O)[nH]1 ?
Dicer processing: -0.39

How did CCCCCSc1nnc(-c2ccc(Br)cc2)o1 do in these assays?
Dicer processing: -0.51

What do the screens show for `CC(C)NC(=O)N1CCc2sccc2C1C` (stereo not drawn)?
Dicer processing: 2.31

How did CCOC(=O)c1sc(SC)c2c1CC(c1ccccc1)CC2=O (stereo not drawn) do in these assays?
Dicer processing: 3.69*

Results for NC(=O)Cn1cc(C(=O)c2ccco2)c2ccccc21 ?
Dicer processing: -0.25

What do the screens show for `CC(C)c1nnc(NC(=O)C2c3ccccc3Oc3ccccc32)s1`?
Dicer processing: 0.88

Results for COCCCNC(=S)Nc1ccc(F)cc1 ?
Dicer processing: -0.92

What do the screens show for `CC(c1ccccc1)N1C(=O)c2cccnc2C1=O` (stereo not drawn)?
Dicer processing: -2.68

How did COC(=O)c1cccc2c1N[C@@H](c1cc3c(cc1Br)OCO3)[C@H]1CC=C[C@@H]21 do in these assays?
Dicer processing: 0.94

How did c1ccc(-c2nnc3sc(-c4ccco4)nn23)cc1 do in these assays?
Dicer processing: 3.01*

Results for COC(=O)c1cc(OC)c(OC)cc1NC(=O)CCC(=O)O ?
Dicer processing: -0.09

How did Cn1c(=O)c2c(nc(N/N=C/c3ccc(O)cc3)n2Cc2c(Cl)cccc2Cl)n(C)c1=O do in these assays?
Dicer processing: 4.75
